Experimental data as given in the supplement of paper PMC9177965.

Columns and labels:
[1] = tested on: HT29 RNF43 G659fs (RNF43 659mut, CRISPR-edited); assay: cell viability activity relative to DMSO (negative = inhibition); higher = more viable cells (less growth inhibition); details: 5 µM; 96 h
Protocol: (§1)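 Broad Repurposing Library primary screen at a single dose of 5 uM. HT29 sg-Ctrl and HT29 RNF43 G659fs CRISPR-edited isogenic cells were seeded at 2500 cells/well in 384-well plates in duplicate and treated for 96 h. Viability was read by CellTiter-Glo and reported as % activity relative to DMSO, with MG132 as the positive control (negative = growth inhibition).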

[2] = tested on: HT29 sg-Ctrl (RNF43 wildtype); assay: as above; details: 5 µM; 96 h
Protocol: as §1

| SMILES | cell viability activity [1] | cell viability activity [2] |
| --- | --- | --- |
| CC(C)C[C@H](NC(=O)[C@H](Cc1ccccc1)NC(=O)c1cnccn1)B(O)O | -94.1% | -94.6% |
| CNC(=O)c1cccc(-c2ccc3c(N4CCOC[C@@H]4C)nc(N4CCOC[C@@H]4C)nc3n2)c1 | -62.5% | -42.8% |
| CCC1=C[C@@H]2CN(C1)Cc1c([nH]c3ccccc13)[C@@](C(=O)OC)(c1cc3c(cc1OC)N(C)[C@H]1[C@@](O)(C(=O)OC)[C@H](OC(C)=O)[C@]4(CC)C=CCN5CC[C@]31[C@@H]54)C2 | -62.4% | -40% |
| Cc1nc(NC(=O)N2CCC[C@H]2C(N)=O)sc1-c1ccnc(C(C)(C)C(F)(F)F)c1 | -49.8% | -16% |
| Cc1ccc2c(Br)cc(Br)c(OC(=O)c3ccccc3)c2n1 | -27.6% | -34.5% |
| CN1c2ccccc2C(=O)N2CCc3c([nH]c4ccccc34)[C@@H]21 | -24.8% | -3.62% |
| CCc1c2c(nc3ccc(O)cc13)-c1cc3c(c(=O)n1C2)COC(=O)[C@]3(O)CC | -84% | -63.3% |
| O=C(O)[C@]1(Cc2cccc(Nc3nccs3)n2)CC[C@@H](Oc2cccc(Cl)c2F)CC1 | -24.5% | -24.6% |
| O=C(CCCCCCC(=O)Nc1cccnc1)NO | -42.9% | -42.7% |
| COc1c(C)cnc(Cn2cc(C#CCC(C)(C)O)c3c(Cl)nc(N)nc32)c1C | -42.7% | -88.4% |
| FC(F)(F)Oc1ccc2nc(-c3ccc(OCCOCCOc4ccc(-c5nc6ccc(OC(F)(F)F)cc6[nH]5)nc4)cn3)[nH]c2c1 | -37.9% | -16% |
| OCCn1cc(-c2ccc3c(c2)CC/C3=N\O)c(-c2ccncc2)n1 | -29.3% | -39.2% |
| CN[C@@H]1C[C@H]2O[C@@](C)([C@@H]1OC)n1c3ccccc3c3c4c(c5c6ccccc6n2c5c31)C(=O)N[C@H]4O | -88.9% | -91.7% |
| COc1cccc(-c2cc(F)ccc2[C@H]2Cc3nc(N)nc(C)c3C(=O)N2)n1 | -82.4% | -81.1% |
| Cn1nccc1Nc1nccc(-c2ccn([C@H](CO)c3ccc(Cl)c(F)c3)c(=O)c2)n1 | -54.6% | -52.1% |
| Clc1ccc2c(c1)CCc1cccnc1C2=C1CCNCC1 | -39.8% | -28.4% |
| Nc1ccccc1NC(=O)c1ccc(CNc2nccc(-c3cccnc3)n2)cc1 | -87.7% | -77% |
| Nc1nc(Nc2ccc(S(N)(=O)=O)cc2)nn1C(=O)c1c(F)cccc1F | -23.1% | -26.5% |

| SMILES | cell viability activity [1] | cell viability activity [2] |
| --- | --- | --- |
| C[C@H](Nc1ncnc2nc[nH]c12)c1cc2cccc(Cl)c2c(=O)n1-c1ccccc1 | -24.4% | -24.3% |
| CCN(CC)CCOc1ccc(Nc2ncc3cc(-c4c(Cl)cccc4Cl)c(=O)n(C)c3n2)cc1 | -86.7% | -80.3% |
| Cc1csc(-c2nnc(Nc3ccc(Oc4ncccc4-c4ccnc(N)n4)cc3)c3ccccc23)c1 | -28.2% | -46.6% |
| COc1cc(C(=O)N2CCC(N3CCN(C)CC3)CC2)ccc1Nc1ncc2c(n1)N(C)c1ccccc1C(=O)N2C | -56.1% | -57.3% |
| C=CCc1cccc(/C=N/NC(=O)CN2CCN(Cc3ccccc3)CC2)c1O | -71.9% | -42.7% |
| O=C(O)/C=C/c1ccc(O)c(O)c1 | -66.6% | -80.2% |
| C=CC(=O)Nc1cccc(Sc2nc(Nc3ccc(N4CCN(C)CC4)cc3)ncc2Cl)c1 | -59.9% | -42.7% |
| COc1cc(C(=O)NC2CCN(C)CC2)c(F)cc1Nc1ncc2c(n1)N(C1CCCC1)CC(F)(F)C(=O)N2C | -65.9% | -68.1% |
| Cc1cc(NC(=O)NCCN2CCC(O)(Cc3ccccc3)CC2)c2ccccc2n1 | -36.2% | -24.3% |
| CN1CCN(c2ccc(OC(F)(F)F)c(Nc3ncc4c(n3)-c3c(c(C(N)=O)nn3CCO)CC4)c2)CC1 | -69% | -82.8% |
| CCN(CC)CCN(Cc1ccc(-c2ccc(C(F)(F)F)cc2)cc1)C(=O)Cn1c(SCc2ccc(F)cc2)nc(=O)c2c1CCC2 | -96.2% | -96.7% |
| Cc1cccc(-c2[nH]c(C(C)(C)C)nc2-c2ccc3c(c2)OCO3)n1 | -79.2% | -50.7% |
| Cc1nc(Nc2n[nH]c3c2CN(C(=O)N[C@H](CN(C)C)c2ccccc2)C3(C)C)c2sccc2n1 | -73.8% | -79.1% |
| CCC[C@H](Nc1nc(-c2ccc(NC(=O)NCC)c(OC)c2)ncc1C)c1cccnc1 | -57.8% | -49.4% |
| CC(C)c1cc(C(=O)N2Cc3ccc(CN4CCN(C)CC4)cc3C2)c(O)cc1O | -91.7% | -88.3% |
| CCCCC(CC)CNC(=N)NC(=N)NCCCCCCNC(=N)NC(=N)NCC(CC)CCCC (stereo not given) | -90.6% | -88.4% |
| CC(CN1c2ccccc2Sc2ccccc21)N(C)C (stereo not given) | -40.7% | -3.76% |
